Screening results (PubChem)
PfHsp90 set2 – inhibits growth of yeast expressing Plasmodium falciparum Hsp90 | S. cerevisiae expressing PfHsp90, BacTiter-Glo ATP, 48 h; yeast lacking PDR1 and PDR3 efflux regulators | 310,000 tested, 0.32% active | inhibition, % at 9.4 µM | AID 504621;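 active = every replicate shows inhibition above about 80%, whatever the replicate mean, limit read from the data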;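 note: 0% = DMSO neutral controls and 100% = 20 µM radicicol positive controls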
tim23-1 inh – tim23-1 yeast growth inhibition; AID 463212; 330,000 tested, 1.3% active; inhibition, % at 20 µM; S. cerevisiae tim23-1 growth, BacTiter-Glo luminescence, 24 h;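 active = growth inhibition of the mutant yeast at or above 50%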;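 note: temperature-sensitive mutant grown at 25 °C; plate controls were DMSO-treated mutant yeast for no effect and medium wells lacking yeast for full effect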
TIM10 inh – inhibits growth of TIM10 yeast strain. S. cerevisiae TIM10 strain growth, BacTiter-Glo luminescence, 24 h. inhibition, % at 10 µM. 330,000 tested, 1.4% active. AID 463195;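 active = inhibition of 40% or more at the single tested concentration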;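 note: wild-type TIM10 isogenic control strain grown at permissive 25 °C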
SKKanGAS inh – inhibitors of SKKanGAS S. pyogenes growth in kanamycin (SK-promoter or general growth effect). BacTiter-Glo, 6 h. inhibition, % at 7.5 µM. 300,000 tested, 1.3% active. AID 1662;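 active = mean replicate score, as percent of positive control median, at least 50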;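 note: strain carries kanamycin resistance gene driven by streptokinase promoter and grows in 40 µg/ml kanamycin; loss of luminescence reflects streptokinase promoter inhibition or plain growth inhibition; 0% = median of DMSO wells and 100% = positive control at its reference dose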
NLRP3 yeast inh – blocks the NALP3 inflammasome reconstituted in yeast; AID 2825; 330,000 tested, 0.39% active; Yeast reconstituted NLRP3/ASC/caspase-1, beta-gal luminescence, 24 h; inhibition, % at 10 µM;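 active = inhibition of 50% or more; inactive = inhibition below 50%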;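 note: plate controls were induced DMSO wells for no effect and uninduced yeast grown without galactose for full effect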
tim10-1 inh – tim10-1 yeast growth inhibition. S. cerevisiae tim10-1 ts strain growth, BacTiter-Glo, 24 h. inhibition, % at 20 µM. 330,000 tested, 2.2% active. AID 463190;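 active = inhibition of at least 40%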;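 note: mutant grown at 25 °C; 0% = DMSO wells with yeast and 100% = wells holding no yeast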
tim10-1 conf – confirmation of tim10-1 mutant yeast growth inhibitors | 7,400 tested, 56% active | inhibition, % at 20 µM | S. cerevisiae tim10-1 ts strain growth, BacTiter-Glo, 24 h | AID 463213 | shares compounds with tim10-1 inh;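 active = inhibition of yeast growth at or above a set limit in either of two repeat tests at 20 µM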;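 note: tim10-1 mutant grown at permissive 25 °C to find synthetic lethal compounds; 0% = DMSO yeast wells and 100% = medium wells without yeast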
An asterisk follows results filed as active; · = no result shown. Only some compounds are listed: those with a hit (about 4.5% of all), similar ones and a draw of the others.

SMILES	PfHsp90 set2	tim23-1 inh	TIM10 inh	SKKanGAS inh	NLRP3 yeast inh	tim10-1 inh	tim10-1 conf
O=C(/C=C/c1cccc([N+](=O)[O-])c1)NCc1ccccc1	12.3	11.5	10.7	0.5	16.9	6.3	·
CC1CC(C)CN(S(=O)(=O)c2ccc(C(=O)Nc3nnc(-c4cccs4)o3)cc2)C1 (stereo not given)	-53.7	6.4	18.0	81.9*	0.9	41.7*	21.3
CC(=O)c1cccc(CN2CCCC(N3CCN(c4ccccc4F)CC3)C2)c1 (stereo not given)	-3.5	2.6	2.9	2.8	8.3	-4.2	·
CCc1cccc(NC(=O)c2ccc3c(=O)n4c(nc3c2)CCCCC4)c1	2.9	31.1	14.5	10.4	-10.8	-41.6	·
COCCN(C(=S)Nc1ccc(OC)cc1)C(C)c1cccs1 (stereo not given)	-25.6	36.0	21.6	3.7	6.4	40.9*	25.4
CN(C)c1ccc(/C=N/NC(=O)C(=O)/C=C2\NC3(CCCC3)Cc3ccccc32)cc1	-18.5	42.4	28.3	10.1	14.3	42.5*	18.9
COc1ccccc1CCC(=O)N1CCC(n2nccc2NC(=O)C2CCOC2)CC1 (stereo not given)	-7.4	3.8	7.5	-0.3	8.4	-14.6	·
COc1ccc(S(=O)(=O)N(C)c2ccc(C(=O)Nc3ccccc3C(=O)N3CCOCC3)cc2)cc1OC	9.4	6.9	14.0	1.2	16.9	12.2	·
CCOC(=O)c1ccc(-n2c(CN(CC)CC)nc3ccc([N+](=O)[O-])cc3c2=O)cc1	-10.4	14.4	3.6	-0.6	13.0	13.5	·
O=C(CC(C(=O)N1CCc2ccccc21)n1ccnc1)N1CCc2ccccc2C1 (stereo not given)	·	20.1	17.4	6.0	17.6	40.0*	35.2*
Fc1ccc(-c2csc3ncnc(Nc4ccc(N5CCOCC5)cc4)c23)cc1	·	38.2	15.4	2.2	15.3	43.2*	37.0*
COc1ccc(Nc2nc(N)nc(CSC(=S)N3CCN(c4ccccc4)CC3)n2)cc1	-7.6	24.3	4.3	23.2	-10.7	40.7*	9.4
CCC1CCCCN1S(=O)(=O)c1ccc(C(=O)Nc2nnc(-c3cccs3)o2)cc1 (stereo not given)	-27.3	21.1	17.7	·	5.4	44.9*	27.4
COc1ccc2c(c1)OC[C@H]1[C@H]2N2C(=O)c3cc(OC)ccc3NC(=O)[C@@]2(C)[C@H]1c1ccccc1	112.6*	17.7	14.6	·	-9.8	44.2*	3.9
COc1ccc(C(=O)NCCc2nc3cc([N+](=O)[O-])ccc3n2C)cc1	-14.1	27.8	33.9	1.6	24.4	54.6*	38.0*
O=C1C2C3C=CC(CO)(O3)C2C(=O)N1c1ccc(-c2ccccc2)cc1 (stereo not given)	·	42.6	38.3	-3.0	25.7	95.0*	97.0*
CC1CC(C)CN(c2ccc(NS(=O)(=O)c3ccccc3)cc2C(=O)O)C1 (stereo not given)	-37.1	6.3	10.7	2.6	-2.2	-4.2	·
CC(OC(=O)C1CCCC1)C(=O)Nc1ccc(S(N)(=O)=O)cc1 (stereo not given)	-0.8	-23.0	-0.4	26.9	22.0	-23.9	·
Cn1c(=O)n(C/C=C/c2ccccc2)c(=O)c2c1nc1n2CCCN1c1ccc(F)cc1	-15.8	34.1	32.3	18.8	3.4	46.3*	24.4
COc1ccc(C/C(C)=N/NC(=S)Nc2ccc(C(C)C)cc2)cc1	-29.0	34.0	9.8	-2.3	7.2	40.3*	24.6
O=C(NCc1cccnc1)/C(=C/c1ccc(-c2cccc(Cl)c2)o1)S(=O)(=O)c1ccccc1	13.8	47.7	32.4	-1.7	0.4	44.5*	36.1*
CC(NS(=O)(=O)c1ccc(OCC(=O)NCc2ccncc2)cc1)c1ccccc1 (stereo not given)	14.3	-4.4	0.4	-7.1	-2.5	-13.9	·
O=C(CN1C(=O)C2CCCCC2C1=O)Nc1ccc(OC(F)F)c(Cl)c1 (stereo not given)	-41.6	23.0	12.3	·	3.0	7.2	·
N#C/C(=C/c1ccc(N2CCCCCC2)o1)c1cccc(F)c1	-34.9	38.6	33.6	-3.8	28.1	60.9*	56.8*
COc1ccc(/C=C/C(=O)O/N=C(\N)c2cccnc2)cc1OC	-32.7	13.4	-7.7	-4.5	12.4	6.2	·
SMILES	PfHsp90 set2	tim23-1 inh	TIM10 inh	SKKanGAS inh	NLRP3 yeast inh	tim10-1 inh	tim10-1 conf
COc1cc(OC)c2c3c(c(C4CCCCC4)nc2c1)CCC3	-4.6	19.9	7.8	16.8	16.7	51.8*	30.1*
Cc1ccccc1-c1nc2ccccc2[nH]1	-18.5	37.3	5.1	0.2	29.4	-31.7	·
O=C(c1ccccc1)c1ccc(Oc2ccc(C(=O)O)c(C(=O)O)c2)cc1	-4.1	4.6	2.0	3.7	14.2	-2.9	·
Cc1cc(C(=O)N/N=C/c2c(C)nn(-c3ccccc3)c2C)n[nH]1	-15.7	1.2	-9.5	-3.0	15.6	-3.8	·
Cc1nn(-c2ccccc2)c(Cl)c1/C=N/NS(=O)(=O)c1ccc(Br)cc1	-11.6	45.3	-2.0	0.9	17.5	42.5*	30.2
C=CCCO[C@@H]1O[C@@H](C)[C@H](O)C[C@H]1O	·	-12.7	-0.5	·	15.4	-7.8	·
COc1cc(/C=C/C(=O)CC(=O)/C=C/c2ccc(O)c(OC)c2)ccc1O	-2.5	42.5	29.3	7.1	·	40.0	38.5*
COc1ccc(Cl)cc1NC(=O)CN(C)C(=O)CCNC(=O)c1ccccc1OC	·	1.4	6.3	·	-1.7	3.6	·
CNC(=O)C(C)N1c2cccc3cccc(c23)S1(=O)=O (stereo not given)	-20.4	8.3	-0.6	3.7	8.4	11.8	·
CC(C)(C)C1CCc2c(C(=O)N/N=C/c3cccs3)csc2C1 (stereo not given)	3.3	37.2	32.8	20.4	12.1	46.7*	31.9*
Cc1cc(NC(=S)N(CCN2CCOCC2)Cc2ccccc2F)ccc1Cl	18.5	25.3	32.1	-3.9	5.2	44.2*	16.0
N#C/C(=C\c1c[nH]c2ccc(Br)cc12)c1ccccn1	-4.9	47.3	19.2	51.2*	20.5	48.1*	35.1*
CCOc1ccc(C(=O)NC(C(=O)NCCc2ccc(OC(F)F)cc2)C(C)C)cc1 (stereo not given)	-3.6	22.0	-8.1	-2.0	12.7	10.1	·
Cc1cccc(NC(=O)CSCC(=O)N2CCN(Cc3ccc4c(c3)OCO4)CC2)c1	-3.3	-54.7	-39.2	-9.2	15.8	-10.0	·
CC(C)CC(=O)Nc1ccc(C(=O)CN2CCN(c3ccc(O)cc3)CC2)cc1	-11.3	7.3	8.9	3.6	-5.6	9.7	·
CCc1cc(=O)oc2cc(C)cc(OCC(=O)NC(Cc3ccc(Cl)cc3)C(=O)O)c12 (stereo not given)	14.2	10.7	6.4	4.6	8.6	12.2	·
CN(C)c1ccc(C(=O)/C=C/c2cccnc2)cc1	-9.6	19.4	9.2	-6.4	28.6	19.3	·
CCc1cccc(C)c1NC(=O)C1CCCN(S(C)(=O)=O)C1 (stereo not given)	4.5	-0.3	-5.4	-6.6	16.4	-7.1	·
COc1c(O)cc(O)c2c(=O)cc(-c3ccccc3)oc12	1.4	23.8	6.7	·	25.9	-27.0	·
CC1=CC(C)(C)N(C(=O)CN2C(=O)CCC2=O)c2ccccc21	11.3	5.3	3.1	-4.1	-1.0	10.6	·
COc1ccc(C(=O)N(C)C(C)c2ccon2)cc1OC1CCN(C(C)C)CC1 (stereo not given)	12.5	2.5	4.0	1.3	14.0	-3.8	·
C/C(=N/Nc1ccc([N+](=O)[O-])cc1)c1ccc(C)cc1C	-15.4	10.1	13.7	0.4	15.3	42.0*	27.4
